{"source": "PubChem BioAssay (NCATS)", "key": {"[1]": {"molecular_target": "Cytochrome P450 3A4 (Homo sapiens) (UniProt P08684)", "sequence (P08684 whole entry, looked up)": "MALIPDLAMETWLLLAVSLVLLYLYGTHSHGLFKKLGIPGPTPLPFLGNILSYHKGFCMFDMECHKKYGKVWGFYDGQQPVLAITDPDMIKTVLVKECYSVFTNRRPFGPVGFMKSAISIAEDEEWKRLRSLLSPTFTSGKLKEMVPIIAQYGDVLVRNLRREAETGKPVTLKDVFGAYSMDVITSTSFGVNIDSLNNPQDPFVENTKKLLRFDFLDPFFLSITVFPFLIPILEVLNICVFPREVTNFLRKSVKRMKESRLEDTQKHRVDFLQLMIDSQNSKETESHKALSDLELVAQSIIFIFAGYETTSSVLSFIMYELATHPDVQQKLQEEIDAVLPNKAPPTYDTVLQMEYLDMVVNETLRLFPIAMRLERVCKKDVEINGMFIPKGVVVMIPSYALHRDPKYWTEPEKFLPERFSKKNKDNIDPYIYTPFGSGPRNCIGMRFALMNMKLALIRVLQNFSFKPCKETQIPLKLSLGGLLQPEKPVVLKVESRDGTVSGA", "assay": "qHTS Assay for Inhibitors and Substrates of Cytochrome P450 3A4 (AID 884); also: nearly all actives have a fitted effect of over 50% in size", "method_in_brief": "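20 nM human CYP3A4 with 25 uM Luciferin-PPXE (at KM) in 200 mM KPO4, preincubated 10 min with compound; NADPH regeneration started a 60 min RT reaction. Luciferin detected by luminescence, normalized to 57 uM ketoconazole as full inhibition.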"}, "[2]": {"assay": "Confirmation and Secondary Assay for Modulators of Hemoglobin Beta Chain Splicing at IVS2 654 locus (AID 910)", "method_in_brief": "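HeLa cells stably carrying EGFP interrupted by mutant beta-globin IVS2-654 intron (CMV-driven) were treated with compound for 2 days at 37C; corrected splicing was scored as total peak GFP intensity per well (488 nm excitation, 500-520 nm emission).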"}, "[3]": {"assay": "Confirmation and Secondary Assay for Modulators of Hemoglobin Beta Chain Splicing at IVS2 705 locus (AID 930)", "method_in_brief": "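Read-out: total peak GFP fluorescence per well (488 nm excitation, 500-520 nm emission) by laser-scanning cytometry. Cells: HeLa EGFP-705 splicing reporter, 2 days compound exposure in Optimem/2% FCS.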"}, "[4]": {"assay": "qHTS Assay for Lipid Storage Modulators (AID 1519; calls by dose curve)", "details": "Drosophila S3 cells, BODIPY lipid droplet/cell ratio, laser cytometry, cells loaded with oleic acid", "method_in_brief": "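Cells seeded at 5,000 per well were treated with compounds over a concentration series and loaded with oleic acid (400 uM, as added). Lipid droplet fluorescence (488 nm excitation, 500-530 nm channel) was read by laser-scanning cytometry and normalized to 20 uM Triacsin C.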"}, "[5]": {"molecular_target": "Ubiquitin carboxyl-terminal hydrolase 1 (Homo sapiens) (UniProt O94782)", "sequence (O94782 whole entry, looked up)": "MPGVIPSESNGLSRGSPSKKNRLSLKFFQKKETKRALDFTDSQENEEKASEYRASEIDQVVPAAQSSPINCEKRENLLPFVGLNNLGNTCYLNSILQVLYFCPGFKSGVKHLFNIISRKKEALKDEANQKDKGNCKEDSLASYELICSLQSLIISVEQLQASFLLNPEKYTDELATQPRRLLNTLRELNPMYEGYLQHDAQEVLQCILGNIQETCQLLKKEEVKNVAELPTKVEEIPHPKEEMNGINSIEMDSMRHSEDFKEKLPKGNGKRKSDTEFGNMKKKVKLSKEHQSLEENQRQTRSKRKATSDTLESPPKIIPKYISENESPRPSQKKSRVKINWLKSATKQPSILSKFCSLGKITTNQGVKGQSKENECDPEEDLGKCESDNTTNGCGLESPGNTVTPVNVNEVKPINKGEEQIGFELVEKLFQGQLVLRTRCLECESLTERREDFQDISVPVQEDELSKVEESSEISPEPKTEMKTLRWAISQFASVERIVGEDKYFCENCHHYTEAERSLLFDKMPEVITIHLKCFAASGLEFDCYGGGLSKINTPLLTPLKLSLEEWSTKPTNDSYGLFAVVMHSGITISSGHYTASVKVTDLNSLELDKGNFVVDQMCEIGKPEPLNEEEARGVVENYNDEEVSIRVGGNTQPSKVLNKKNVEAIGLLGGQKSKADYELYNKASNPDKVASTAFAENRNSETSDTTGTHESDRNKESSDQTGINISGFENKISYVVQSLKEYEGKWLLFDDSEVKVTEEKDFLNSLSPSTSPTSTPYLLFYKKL", "assay": "Inhibitors of USP1/UAF1: Pilot qHTS (AID 504865);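 also: rhodamine fluorescence freed from ubiquitin-rhodamine substrate followed over time; top concentration of the series differs between compounds; nearly all actives have a fitted effect of over 35% in size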", "method_in_brief": "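In 50mM HEPES pH 7.8 containing 0.5mM EDTA, 1mM TCEP, 0.1 mg/ml BSA and 0.01% Tween-20, 1nM USP1/UAF1 is exposed to compound for 15 min, then Ub-Rho (150nM final) is added and fluorescence is read over time.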"}, "Furin (Homo sapiens)": {"molecular_target": "Furin (Homo sapiens) (UniProt P09958)", "sequence (P09958 whole entry, looked up)": "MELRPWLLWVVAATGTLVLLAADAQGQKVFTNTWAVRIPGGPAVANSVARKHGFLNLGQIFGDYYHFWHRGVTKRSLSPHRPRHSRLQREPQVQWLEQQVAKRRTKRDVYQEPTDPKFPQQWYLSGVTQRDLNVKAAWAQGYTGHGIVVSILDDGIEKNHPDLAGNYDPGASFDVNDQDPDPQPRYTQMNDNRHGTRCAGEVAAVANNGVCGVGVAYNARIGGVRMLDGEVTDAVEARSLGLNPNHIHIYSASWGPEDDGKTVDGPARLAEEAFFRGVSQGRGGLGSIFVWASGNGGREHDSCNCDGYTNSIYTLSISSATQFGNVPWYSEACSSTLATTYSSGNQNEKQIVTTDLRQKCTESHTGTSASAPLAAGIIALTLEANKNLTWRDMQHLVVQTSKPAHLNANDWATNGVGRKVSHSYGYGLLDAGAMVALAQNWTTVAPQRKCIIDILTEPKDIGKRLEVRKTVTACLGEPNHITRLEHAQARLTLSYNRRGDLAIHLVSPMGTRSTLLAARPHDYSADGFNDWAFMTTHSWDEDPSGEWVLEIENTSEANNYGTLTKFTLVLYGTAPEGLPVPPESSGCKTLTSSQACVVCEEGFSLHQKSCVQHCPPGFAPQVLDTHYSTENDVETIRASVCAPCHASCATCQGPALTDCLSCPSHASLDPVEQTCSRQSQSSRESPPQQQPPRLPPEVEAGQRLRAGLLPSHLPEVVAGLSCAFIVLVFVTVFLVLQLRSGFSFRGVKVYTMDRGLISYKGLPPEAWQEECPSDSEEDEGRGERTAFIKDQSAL", "assay": "Furin counterscreen qHTS for Zika virus inhibitors (AID 1347149); also: nearly all actives have a fitted effect of over 70% in size; also: potency is read from the fitted curve at half-maximal effect;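 as to activity change, negative = inhibition: purified recombinant full-length human furin enzyme at 5 nM; top concentration of the series differs between compounds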", "method_in_brief": "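Fluorogenic cleavage of BOC-RVRR-AMC (2 microM final, Km ~15 µM) was monitored (ex 340, em 450 nm) at 37C after 15 min RT preincubation of 5 nM furin with compounds in HEPES pH 7.0 buffer with CaCl2 and Triton X-100. Percent inhibition was fitted to a 4-parameter Hill curve.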"}, "[6]": {"system": "Zika virus NS2B-NS3 protease (unlinked)", "assay": "Optimization of GU AMC qHTS for Zika virus inhibitors: Unlinked NS2B-NS3 protease assay (AID 1347151); also: nearly all actives have a fitted effect of over 80% in size", "method_in_brief": "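Unlinked protease (25 nM final); buffer 10 mM Tris-HCl pH 8.0 + 0.01% Tween 20; AMC substrate; 15 min RT, dark; Δfluorescence normalized to no-inhibitor/no-enzyme controls; 4-parameter Hill fit.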"}, "[7]": {"assay": "Vero cells viability qHTS for Zika virus inhibitors (AID 1347167)", "method_in_brief": "(§1)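 Counter-screen for cytotoxicity of hits from NS2B-NS3 protease qHTS. Overnight-attached cells (2.5 x 10^5 cells/mL, DMEM/4% FBS) were dosed in titration, incubated 24 to 48 hours, then assayed by CellTiter Glo.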"}, "[8]": {"assay": "Tertiary RLuc qRT-PCR qHTS assay for Zika virus inhibitors (AID 1347169)", "method_in_brief": "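Vero, 1,000 cells/well, o/n 37 C; cpd pinned in DMSO; ZIKV-RLuc Cambodian, MOI 1-2, 48-72 h 37 C; live-cell RLuc substrate, lum read at 1-1.5 h.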"}, "[9]": {"system": "Zika virus NS2B-NS3 protease (linked construct)", "assay": "Confirmatory screen NINDS AMC qHTS for Zika virus inhibitors (AID 1347152)", "method_in_brief": "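Enzyme (1 nM, linked construct) was preincubated with compound for 15 minutes at room temperature in 10 mM Tris-HCl pH 8.0 with 0.01% Tween 20. Bz-Nle-Lys-Arg-Arg-AMC was then added to 10 microM, and AMC fluorescence was recorded immediately and after 15 minutes.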"}, "[10]": {"assay": "HepG2 cells viability qHTS for Zika virus inhibitors (AID 1347168)", "method_in_brief": "as §1"}, "[11]": {"assay": "Primary qHTS for small molecule stabilizers of the endoplasmic reticulum resident proteome: Secreted ER Calcium Modulated Protein (SERCaMP) assay (AID 1508630)", "method_in_brief": "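GLuc-SERCaMP-expressing SH-SY5Y cells, pretreated 16 h with compound, are challenged with thapsigargin to empty ER calcium stores; after 4 h, coelenterazine is added directly to the medium and luminescence is imaged.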"}, "[12]": {"system": "Zika virus NS2B-NS3 protease (unlinked complex)", "assay": "Confirmatory screen GU AMC qHTS for Zika virus inhibitors (AID 1347153)", "method_in_brief": "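Noncovalent NS2B hydrophilic domain/NS3 protease complex (25 nM) in 10 mM Tris-HCl pH 8.0, 0.01% Tween 20 was preincubated 15 min at room temperature with compounds. Then 10 µM AMC substrate (Km 18.3 µM) was added; fluorescence was read over 15 min and fitted to a 4-parameter Hill equation.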"}, "[13]": {"system": "Zika virus NS2B-NS3 protease (linked construct)", "assay": "384 well plate NINDS Rhodamine confirmatory qHTS for Zika virus inhibitors (AID 1347164)", "method_in_brief": "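Enzyme (final 5/30/60 nM) + cpd (DMSO), ~15 min; add Ac-LKRR-Rd 10 microM final; 25 min RT, dark; FI ex 485/em 538; normalized to no-enzyme, no-inhibitor ctrls; aprotinin intraplate ctrl.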"}, "[14]": {"system": "Zika virus NS2B-NS3 protease", "assay": "Primary screen GU AMC qHTS for Zika virus inhibitors (AID 1347154)", "method_in_brief": "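Unlinked Zika NS2B hydrophilic domain/NS3 protease domain noncovalent complex (25 nM final) in 10 mM Tris-HCl pH 8.0, 0.01% Tween 20, with AMC peptide substrate. Fluorescence (ex 340, em 450 nm) change over 15 min, room temperature; percent inhibition fitted to 4-parameter Hill equation.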"}, "[15]": {"system": "Zika virus NS2B-NS3 protease (linked)", "assay": "384 well plate NINDS AMC confirmatory qHTS for Zika virus inhibitors (AID 1347163)", "method_in_brief": "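Linked protease 5/30/60 nM final; cpds up to 1 mM final, ~15 min preinc. Substrate Ac-VKTGKR-AMC 30 microM final. RT, dark, 25 min; FI ex 355/em 460; normalized to no-enzyme/no-inhibitor ctrls.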"}}, "note": "Results filed as inconclusive are left out. Entries that show only a call come without a potency. Calls of active or inactive are those of the source. Unless noted, calls follow the shape of the dose curve; as a rule, active = well fitted curve in the direction sought with a large enough effect; inconclusive = small, poorly fitted or top-dose-only effect, or another doubt; inactive = no such curve, though single readings can be large; an effect the other way counts as inactive or inconclusive.", "data": [{"smiles": "CC1O[C@@H](O[C@@H]2C(O)C[C@H](O[C@@H]3C(O)C[C@@H](OC4CC[C@@]5(C)C6CC(O)[C@@]7(C)C(C8=CC(=O)OC8)CC[C@@]7(O)C6CC[C@@H]5C4)OC3C)OC2C)CC(O)[C@H]1O", "note": "(some centres undefined)", "values": [{"measurement": "Potency", "setting": "[1]", "value": "inactive"}, {"measurement": "outcome", "setting": "[2]", "value": "inactive"}, {"measurement": "outcome", "setting": "[3]", "value": "inactive"}, {"measurement": "activity change, negative = inhibition", "setting": "[4]; at 57.5 µM (top of the series)", "value": "7.91% (inactive)"}, {"measurement": "max response", "setting": "[4]; measured here: cell count channel max response", "value": 11.2, "unit": "%"}, {"measurement": "max response", "setting": "[4]; measured here: lipid channel max response", "value": 22.9, "unit": "%"}, {"measurement": "Potency", "setting": "[5]", "value": "inactive"}, {"measurement": "Potency", "setting": "Furin (Homo sapiens)", "value": "inactive"}, {"measurement": "Potency", "setting": "[6]", "value": "inactive"}, {"measurement": "Potency", "setting": "[7]", "value": "inactive"}, {"measurement": "Potency", "setting": "[8]", "value": "1.17 µM (active)"}]}, {"smiles": "CCN(CC)c1ccc(/C=N/NC(=O)c2ccc(O)cc2)cc1", "values": [{"measurement": "Potency", "setting": "Furin (Homo sapiens)", "value": "24.1 µM (active)"}, {"measurement": "Potency", "setting": "[9]", "value": "inactive"}, {"measurement": "Potency", "setting": "[7]", "value": "inactive"}, {"measurement": "Potency", "setting": "[10]", "value": "inactive"}, {"measurement": "Potency", "setting": "[8]", "value": "inactive"}, {"measurement": "Potency", "setting": "[11]", "value": "inactive"}]}, {"smiles": "O=C(O)COc1ccc(-c2nccc3c2C(=O)N(Cc2ccccc2)CC(COc2cccc(C(F)(F)F)c2)O3)cc1", "note": "(centres undefined)", "values": [{"measurement": "Potency", "setting": "Furin (Homo sapiens)", "value": "inactive"}, {"measurement": "Potency", "setting": "[9]", "value": "55.5 µM (active)"}, {"measurement": "Potency", "setting": "[12]", "value": "44.1 µM (active)"}, {"measurement": "Potency", "setting": "[13]", "value": "35.5 µM (active)"}]}, {"smiles": "CC(=O)Oc1cc2c(c(C)c1OC(C)=O)CC=C1[C@@]2(C)CC[C@@]2(C)[C@H]3C[C@](C)(C(=O)O)CC[C@]3(C)CC[C@]12C", "values": [{"measurement": "Potency", "setting": "Furin (Homo sapiens)", "value": "inactive"}, {"measurement": "Potency", "setting": "[9]", "value": "19.2 µM (active)"}, {"measurement": "Potency", "setting": "[12]", "value": "21.5 µM (active)"}, {"measurement": "Potency", "setting": "[14]", "value": "13.4 µM (active)"}, {"measurement": "Potency", "setting": "[15]", "value": "158 µM (active)"}, {"measurement": "Potency", "setting": "[13]", "value": "35.5 µM (active)"}, {"measurement": "Potency", "setting": "[10]", "value": "13.1 µM (active)"}, {"measurement": "Potency", "setting": "[11]", "value": "inactive"}]}]}
